Compound activity deposited in PubChem BioAssay by NMMLSC.
Only some compounds are listed: those with a hit (about 2.9% of all), similar ones and a draw of the others.
GRK2 aptamer HTS – compounds blocking aptamer binding on GRK2 – biochemical, human GRK2, bead flow cytometry, HTS, primary screen. Beta-adrenergic receptor kinase 1 (Homo sapiens), P25098. FAM-aptamer displacement from GRK2. inhibition of aptamer binding, % at 10 µM. 330,000 compounds, 0.59% hits;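 active = inhibition of aptamer binding above 40%, roughly 3 SD of noise, on plates passing a quality check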;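 also: median bead fluorescence of bound FAM aptamer so fluorescent compounds give negative values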
Target sequence (P25098 whole entry, looked up): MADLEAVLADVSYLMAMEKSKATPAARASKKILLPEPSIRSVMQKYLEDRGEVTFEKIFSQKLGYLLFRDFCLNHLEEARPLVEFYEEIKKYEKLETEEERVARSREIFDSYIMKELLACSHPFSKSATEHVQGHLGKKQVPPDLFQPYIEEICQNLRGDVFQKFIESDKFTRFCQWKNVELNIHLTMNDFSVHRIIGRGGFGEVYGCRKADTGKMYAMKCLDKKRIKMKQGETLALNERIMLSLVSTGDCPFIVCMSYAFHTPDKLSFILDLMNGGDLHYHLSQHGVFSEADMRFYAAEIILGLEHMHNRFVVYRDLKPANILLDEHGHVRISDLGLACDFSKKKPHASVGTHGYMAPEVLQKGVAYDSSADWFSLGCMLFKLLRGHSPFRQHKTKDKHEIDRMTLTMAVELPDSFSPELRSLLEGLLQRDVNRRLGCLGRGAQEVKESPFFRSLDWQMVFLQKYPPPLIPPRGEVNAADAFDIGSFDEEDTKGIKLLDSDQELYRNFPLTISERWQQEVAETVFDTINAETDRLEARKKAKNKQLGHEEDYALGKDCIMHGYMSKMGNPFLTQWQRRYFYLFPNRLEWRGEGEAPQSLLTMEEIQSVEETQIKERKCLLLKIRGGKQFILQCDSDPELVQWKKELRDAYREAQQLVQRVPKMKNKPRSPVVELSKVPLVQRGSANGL
MEKK3 PB1 HTS – modulators of MEKK3-MEK5 PB1 binding, primary screen, biochemical, wildtype MEKK3, multiplex bead flow cytometry, Alexa488-MEK5; AID 1529, 2009; binding response (% of control), % at 10 µM; Mitogen-activated protein kinase kinase kinase 3 (Homo sapiens), Q99759; 290,000 compounds, 1.4% hits; bead-based flow cytometry, Alexa488-MEK5 binding to MEKK3; actives lie on both sides; 0 = blocked by unlabeled MEK5, 100 = vehicle;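 active = binding response more than 3 SD above or below the average of its plate-row segment, actives on both sides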;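 also: Alexa488 bead fluorescence after subtracting the streptavidin-only scavenger bead signal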
Beta2AR agonist – beta2AR agonists driving receptor internalization, primary screen, cell-based, FAP fluorogen, flow cytometry; Beta-2 adrenergic receptor (Homo sapiens), P07550; Am2.2-beta2AR cells; response, % (concentration not given with the values); 340,000 compounds, 0.43% hits; AID 504454, 2011;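 active = response above a set limit, near 3 SD of response in nonfluorescent compounds, cut at about 42% in these data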
MEKK2wt PB1 HTS – modulators of MEK5 binding to wildtype MEKK2, primary screen, biochemical, multiplex bead flow cytometry, Alexa488-MEK5; Mitogen-activated protein kinase kinase kinase 2 (Homo sapiens), Q9Y2U5; 290,000 compounds, 1.1% hits; Alexa488-MEK5 binding to MEKK2 WT; actives lie on both sides; AID 1531, 2009; binding response (% of control), % at 10 µM; in the data active = binding response below about 67% or above about 130%
MEKK2mut PB1 HTS – MEK5 binding signal on mutant MEKK2 PB1, primary screen, biochemical, multiplex bead flow cytometry, Alexa488-MEK5. percent response, % at 10 µM. Alexa488-MEK5 binding to MEKK2 mutant. 290,000 compounds, 0.35% hits; in the data active = percent response above about 24%, passing the limit was not always enough
Of the large screens only hits and unclear results are named; the others gave an inactive call; [ ] = dose if it differs, or a comment.

C[n+]1c(-c2ccccc2)cc(CCCCc2cc(-c3ccccc3)[n+](C)c(-c3ccccc3)c2)cc1-c1ccccc1	MEKK2wt PB1 HTS 9.0[inhibitor], MEKK2mut PB1 HTS 56.0
C[C@]1(O)CCC2C3CC[C@H]4C[C@@H](OC(=O)CNC(=O)CN)CC[C@]4(C)C3CC[C@@]21C (stereo partly drawn)	none (no result: MEKK3 PB1 HTS, MEKK2wt PB1 HTS, MEKK2mut PB1 HTS)
COc1cc(CN2CCNCC2)cc(OC)c1OC	none
CC1([N+](=O)[O-])COP(=O)(Nc2cccc(Br)c2)OC1 (stereo not drawn)	none (no result: GRK2 aptamer HTS, MEKK3 PB1 HTS, MEKK2wt PB1 HTS, MEKK2mut PB1 HTS)
CC(N)Cc1c[nH]c2ccc(O)cc12 (stereo not drawn)	none (no result: GRK2 aptamer HTS, MEKK3 PB1 HTS, MEKK2wt PB1 HTS, MEKK2mut PB1 HTS)
O=C1NC(=O)N(c2ccc3c(c2)OCO3)C(=O)/C1=C/c1cccs1	GRK2 aptamer HTS 44.0, Beta2AR agonist 44.5
CCCCCCn1c(O)c(C=Nc2ccccc2N2CCOCC2)c(=O)[nH]c1=S	MEKK2wt PB1 HTS 29.0
CCCCCCCCCOc1ccc2[nH]cc(CCN)c2c1	MEKK2wt PB1 HTS 252.0, MEKK2mut PB1 HTS 34.0 (no result: GRK2 aptamer HTS, Beta2AR agonist)
COc1ccc(-c2cc(-c3ccccc3)[n+](C)c(-c3ccccc3)c2)cc1	none
Cc1ccc(-n2c(C)cc(/C=C3/C(=O)NC(=O)N(Cc4ccco4)C3=O)c2C)cc1	none
O=C(C(=C1N(Cc2ccc(Cl)nc2)CCN1Cc1ccc(Cl)nc1)[N+](=O)[O-])C(Cl)Cl	GRK2 aptamer HTS 44.0
Cc1ccc(N2C(=O)NC(=O)/C(=C\c3cc(C)n(-c4cc(C(=O)O)cc(C(=O)O)c4)c3C)C2=O)cc1	none
Cc1ccccc1-n1c(CNc2ccccc2)nc2ccccc2c1=O	none (no result: MEKK3 PB1 HTS, MEKK2wt PB1 HTS, MEKK2mut PB1 HTS)
COc1ccc(/C=C2/C(=O)NC(=O)N(Cc3ccco3)C2=O)cc1	GRK2 aptamer HTS 82.0 (no result: Beta2AR agonist)
COC(=O)C1=C(c2ccccc2)C[C@@H]2CC[C@H]1N2C	none (no result: MEKK3 PB1 HTS, MEKK2wt PB1 HTS, MEKK2mut PB1 HTS)
CNc1cc(Cl)c2nonc2c1[N+](=O)[O-]	Beta2AR agonist 106.0 (no result: GRK2 aptamer HTS)
COc1ccc(-c2nc3ccccc3c(=O)n2-c2ccc(OC)cc2)cc1	none
C=CC(=O)OCCO	none (no result: GRK2 aptamer HTS, MEKK3 PB1 HTS, MEKK2wt PB1 HTS, MEKK2mut PB1 HTS)
CCOc1ccc(N2C(=O)/C(=C/c3ccc(C)o3)C(=O)NC2=S)cc1	none
O=C1NC(=O)C(=Cc2ccc(-c3ccc(Cl)cc3)o2)C(=O)N1	Beta2AR agonist 59.7
CCN(CCCl)c1cc(CN(C)C)cc(NC(=O)c2ccc(C(=O)Nc3cc(CN(C)C)cc(N(CC)CCCl)c3)cc2)c1	Beta2AR agonist 46.7 (no result: GRK2 aptamer HTS, MEKK3 PB1 HTS, MEKK2wt PB1 HTS, MEKK2mut PB1 HTS)
C=C1C(=O)O[C@@H]2C[C@@H](C)[C@@H]3C=CC(=O)[C@@]3(C)[C@@H](OC(=O)CC(=O)O[C@H]3[C@@H]4C(=C)C(=O)O[C@@H]4C[C@@H](C)[C@@H]4C=CC(=O)[C@]43C)[C@H]12	Beta2AR agonist 48.2
Cc1ccsc1/C=C1\C(=O)NC(=S)N(C)C1=O	Beta2AR agonist 55.1
COC(=O)C1=C(C(=O)OC)SC2(S1)C(C(=O)OC)=C(C(=O)OC)Sc1c2ssc1=O	Beta2AR agonist 57.5 (no result: GRK2 aptamer HTS, MEKK3 PB1 HTS, MEKK2wt PB1 HTS, MEKK2mut PB1 HTS)
Cc1cccc(OP(N)(=O)Oc2cccc(C)c2C)c1C	none
CCOc1cc2c(cc1OCC)-n1cccc1C(c1cccc(F)c1F)NC2 (stereo not drawn)	none
Cc1cccc(N2C(=O)NC(=O)/C(=C/c3ccc([N+](=O)[O-])o3)C2=O)c1	GRK2 aptamer HTS 44.0 (no result: Beta2AR agonist)
O=C1NC(=S)N(c2ccc(F)cc2)C(=O)/C1=C/c1ccco1	GRK2 aptamer HTS 99.0 (no result: Beta2AR agonist)
Cc1cc(/C=C2\C(=O)NC(=O)N(Cc3ccccc3)C2=O)c(C)n1-c1ccc(Cl)c(C(=O)O)c1	GRK2 aptamer HTS 100.0
CCN(CC)c1ccc(C=C2C(=O)NC(=S)NC2=O)cc1	Beta2AR agonist 51.2
CCn1nc(-c2ccccc2)nc2c(=O)n(C)c(=O)nc1-2	GRK2 aptamer HTS 54.0, Beta2AR agonist 68.8
O=C1NC(=O)C(=Cc2ccc(-c3ccc(F)cc3O)o2)C(=O)N1	Beta2AR agonist 42.4
CCC(C)N1C(=O)/C(=C\c2ccc(N3CCCCCC3)cc2)C(=O)NC1=S (stereo not drawn)	MEKK2mut PB1 HTS 51.0
COC(=O)C1=C(c2ccc(-c3ccccc3)c(F)c2)C[C@@H]2CC[C@H]1N2C(=O)N1CCc2cc(OC)c(OC)cc2C1	none (no result: MEKK3 PB1 HTS, MEKK2wt PB1 HTS, MEKK2mut PB1 HTS)
COC(=O)C1=C(c2ccccc2OCc2ccccc2)C[C@@H]2CC[C@H]1N2C(=O)NCCOc1ccccc1Cl	none (no result: MEKK3 PB1 HTS, MEKK2wt PB1 HTS, MEKK2mut PB1 HTS)
Cc1ccc(/C=C2\C(=O)NC(=S)N(c3cccc(F)c3)C2=O)o1	Beta2AR agonist 49.8
COC(=O)C1=C(c2ccc3ccccc3c2)C[C@@H]2CC[C@H]1N2C(=O)N1CCCC1	none (no result: MEKK3 PB1 HTS, MEKK2wt PB1 HTS, MEKK2mut PB1 HTS)
CC1=CC(C)CC(C)OC(=O)CC(c2ccc(O)cc2)NC(=O)C(Cc2c(Br)[nH]c3ccccc23)N(C)C(=O)C(C)NC(=O)C(C)C1 (stereo not drawn)	Beta2AR agonist 49.8 (no result: GRK2 aptamer HTS, MEKK3 PB1 HTS, MEKK2wt PB1 HTS, MEKK2mut PB1 HTS)
CC(C)(C)c1cc(OC(=O)Cc2ccccc2)ccc1O	none
O=C1C=C2C=C[C@@H]3CC2(O1)[C@H]1CCCCN31	none (no result: MEKK3 PB1 HTS, MEKK2wt PB1 HTS, MEKK2mut PB1 HTS)
CCC1(c2ccccc2)C(=O)NC(=S)NC1=O	none (no result: GRK2 aptamer HTS, MEKK3 PB1 HTS, MEKK2wt PB1 HTS, MEKK2mut PB1 HTS)
O=C1C(=O)N(c2ccccc2)P(=O)(N(CCCl)CCCl)N1c1ccccc1	none (no result: GRK2 aptamer HTS, MEKK3 PB1 HTS, MEKK2wt PB1 HTS, MEKK2mut PB1 HTS)
COC(=O)C1=C(c2cccc(OCc3ccccc3)c2)C[C@@H]2CC[C@H]1N2C(=O)NCCOc1ccccc1	none (no result: MEKK3 PB1 HTS, MEKK2wt PB1 HTS, MEKK2mut PB1 HTS)
O=C1C(=O)c2ccccc2-c2ccccc21	Beta2AR agonist 103.0
Cn1cccc1/C=C1\C(=O)NC(=O)N(Cc2ccco2)C1=O	none (no result: GRK2 aptamer HTS)
C[C@]12CC[C@H](O)CC1=CCC1C2CC[C@@]2(C)C1C[C@@H]1CC(=O)O[C@@H]12 (stereo partly drawn)	none (no result: MEKK3 PB1 HTS, MEKK2wt PB1 HTS, MEKK2mut PB1 HTS)
COC(=O)C1=CO[C@@H](C)[C@H]2CN3CC[C@]4(C(=O)Nc5ccccc54)[C@@H]3C[C@H]12	MEKK2wt PB1 HTS -8.0
COc1ccc(N2C(=O)/C(=C/c3ccc(C)o3)C(=O)NC2=S)cc1	Beta2AR agonist 44.3 (no result: GRK2 aptamer HTS)
